Screening data deposited in PubChem BioAssay by University of Kansas High Throughput Screening Laboratory.
Only some compounds are listed: those with a hit (about 3.5% of all), similar ones and a draw of the others.
Pf apPOL block – Pf-apPOL DNA polymerase inhibition. hit rate 0.25% among 210,000. AID 1794808. inhibition, % at 10 µM. Recombinant Pf-apPOL, molecular beacon fluorescence, 1.5 h
mHTT-CaM PPI inh – inhibitors of human mutant huntingtin-calmodulin interaction. inhibition, % at 15 µM. AID 1671202. P42858. hit rate 3.6% among 190,000. AlphaScreen His-mHTT/GST-CaM binding, luminescence;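 further: 0% = both proteins with DMSO and 100% = one protein alone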
An asterisk follows results filed as active; i = inactive; . = not tested or not shown. No stated cut-off is given here; in the data, active means inhibition above about 50%; inactive means the rest.

SMILES	Pf apPOL block	mHTT-CaM PPI inh
CCC1(C)CC(CCN)(c2ccccc2OC)CCO1 (stereo unspecified)	-6	12
O=C1CC2(CCN(C(=O)Cc3cccs3)CC2)Oc2ccccc21	7	2
O=C(c1cc(F)c(F)cc1Cl)N1CCN(c2ccc([N+](=O)[O-])c3cccnc23)CC1	-3	50*
COc1ccccc1NC(=O)N1CCN(C2=CC3=NC(C)CN3C=N2)CC1 (stereo unspecified)	0	4
Clc1ccc(Cc2nc(-c3ccccn3)no2)cc1	4	-7
C=CCn1c(CSc2ccccc2[N+](=O)[O-])n[nH]c1=S	60*	.
CC1=NN(C(=O)c2ccc([N+](=O)[O-])cc2)C(C)(O)C1 (stereo unspecified)	3	2
COc1cc(/C=C2/SC(=N)NC2=O)ccc1OCc1ccccc1F	-2	60*
N#CC1=C(N)C(C#N)(C#N)C(c2cccc(F)c2)C2CCCC=C12 (stereo unspecified)	-3	23
Clc1ccc(-c2cnc3n2CCC3)cc1Cl	-5	89*
O=C(Nc1nc2ccccc2n1CCN1CCCCC1)c1ccccc1	-3	34
CC1=NN(c2cccc(C(=O)O)c2)C(=O)/C1=C/c1ccc(-c2cc(Cl)ccc2Cl)o1	-4	32
COC1(NC(=O)c2ccc(C)cc2)C(C)=CC(=O)C=C1C	-4	2
CN(C)c1ccc(C(=O)N2CCc3c(c(-c4nc(-c5cccc(F)c5)no4)nn3C)C2)cc1	-1	26
Cc1ccc(NC(=O)c2cc(S(=O)(=O)NC3CCCC3)ccc2F)cc1Cl	-2	20
Cc1ccc(CC(=O)N2CCc3c(c(C(=O)NCc4ccc(F)cc4)nn3C)C2)cc1	-9	69*
Cc1ccc(C)c(-c2csc(=Nc3ccccc3)n2CCCO)c1	-3	100*
O=c1ccc(-c2ccc(F)cc2)nn1CCc1nc(-c2cccc(Br)c2)no1	-9	56*
CCSc1ccsc1C1C(C#N)=C(N)N(c2ccccc2)C2=C1C(=O)CCC2 (stereo unspecified)	-2	15
Fc1ccc(C2Nc3c(F)cccc3C3C=CCC32)cc1 (stereo unspecified)	-6	57*
CCOc1ccccc1C(=O)Nc1c2c(nn1-c1ccccc1C)CS(=O)C2 (stereo unspecified)	-4	20
COc1ccc(CCC(=O)N2CCCC(C)(C(=O)NCc3ccccc3)C2)cc1 (stereo unspecified)	-2	-10
O=C(c1cccs1)N1CCN(c2[nH]ncc2-c2ccncc2)CC1	-7	0
NC(=O)Cc1ccc(Br)cc1	1	2
COc1cc(/C=C2/C(=O)N(c3ccccc3)N=C2C)cc(OC)c1O	-5	52*
SMILES	Pf apPOL block	mHTT-CaM PPI inh
CCn1c(C(=O)N2CCN(Cc3ccccc3)CC2)cc2sccc21	-7	57*
CCOc1ccc2c(=O)c(Oc3ccc(C(=O)OC)cc3)coc2c1	-2	1
COc1ccccc1C1CC(c2cccc(C)c2)=NN1C(=O)CN1CCCCC1 (stereo unspecified)	-2	45
Cc1ccccc1OCc1nc(C#N)c(NCCCn2ccnc2)o1	-11	8
O=C(ON1C(=O)C2C3C=CC(O3)C2C1=O)c1cccnc1Oc1ccccc1 (stereo unspecified)	77*	.
O=C(CSc1nc2ccccc2o1)NCc1cc(-c2ccco2)on1	2	0
Cc1cccc(CN2CCc3nc(N4CCC(C)CC4)ncc3C2)c1	-1	13
Cc1cccc(NC2=C(N3CCOCC3)C(=O)c3ccccc3C2=O)c1	-3	29
CCOc1ccc(CC(=O)N2CCC(c3nncn3C)CC2)cc1	3	2
Cc1ccc(C(=O)Nc2ccccc2[N+](=O)[O-])c(Cl)c1	-3	19
c1ccc(-c2nc(-c3ccccn3)nc(-c3ccccn3)n2)nc1	.	19
CC(C)c1ccc(NC(=O)Cc2ccc(F)cc2)cc1	1	-10
Cc1ccn(C)c2nc3ccccc3c1-2	5	-6
CCCc1cc(-c2oncc2-c2ccc3c(c2)OCCO3)c(O)cc1OC	3	63*
Cc1ccccc1CC(=O)N1CCC(COc2ccc(C(=O)N3CCOCC3)cc2)CC1	2	15
O=C(NCc1cccnc1-c1ccc(F)cc1)c1ccc(F)cc1	-5	-12
COc1ccc(-c2ncc3ccccn23)cc1OC	-2	4
Cc1ccc2nc(NC(=O)C3CC(=O)N(CCc4c[nH]c5ccc(C)cc45)C3)sc2c1 (stereo unspecified)	0	88*
OCCn1c(-c2ccc(I)cc2)csc1=Nc1cccc(Cl)c1	4	80*
CC1C[N+](C)(CC(O)COc2ccc(C34CC5CC(CC(C5)C3)C4)cc2)CC(C)O1 (stereo unspecified)	-2	51*
N#Cc1ccc(C#CCOC(=O)c2cccs2)cc1	-7	.
CN(C)c1cccc(C(=O)N2CCC(CCOCc3ccc(F)cc3)CC2)c1	-5	60*
O=c1oc2c(Br)c(O)c(Br)cc2s1	-6	43
Oc1ccc(I)cc1C=Nc1cc(Cl)ccc1O	-7	38
O=C(/C=C/c1ccc(-c2ccc(Cl)cc2)o1)c1ccco1	-4	58*
SMILES	Pf apPOL block	mHTT-CaM PPI inh
CCCn1c2ccccc2c2nnc(SCC(=O)Nc3ccc(F)c(F)c3)nc21	0	-2
O=C(Cc1noc2ccccc12)Nc1cccc(-c2ccc(N3CCCC3)nn2)c1	-29	67*
O=C(CSc1ccccc1)Nc1ccc(I)cc1	-2	-7
CCCN1CCC(=O)N([C@H](COc2ccccc2)Cc2ccccc2)CC1	-8	7
O=C1C(=Cc2ccc(-c3ccccc3[N+](=O)[O-])o2)C(=O)c2ccccc21	-3	6
Cn1ccc2c(-c3cncc4ccccc34)cc3c(c21)C1CCC3O1 (stereo unspecified)	-3	100*
Cc1ccccc1NCN1C(=O)C(=O)c2ccccc21	1	25
Cc1nc(C)c(C(=O)OCc2cc(-c3ccc4c(c3)OCCO4)on2)s1	-2	-13
CC(=O)Nc1ccc(NC(=O)COc2ccc(Br)c(C)c2)cc1	-1	9
O=C(NCc1ccco1)C1CCN(Cc2cc3ccccc3n2Cc2ccccc2)CC1	3	73*
COc1ccc(Cl)cc1NC(=O)Cc1cn(C)c2ccccc12	1	22
COc1ccc(CNC(=O)CCC(=O)N2CC3CCCN3c3ccccc32)c(OC)c1 (stereo unspecified)	-4	36
O=C(NCc1cccs1)Nc1nnc(Cc2ccc(F)cc2)o1	1	-11
O=C(O)c1[nH]c2ccc(Cl)cc2c1CC(=O)N1CCN(c2cccc(Cl)c2)CC1	-4	63*
